Compound activity deposited in PubChem by National Center for Advancing Translational Sciences (NCATS).
A selection: hits, their analogues and other compounds. The true share with any hit is near 2.4%.
D2 ag-1 – D2 dopamine receptor (human) agonism; P14416; activation, % at 2 µM; 340,000 tested, 0.53% active; HEK293 T-REx D2 cells, calcium flux agonist mode;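 active = activation over 3 SD above normal in the single-dose calcium agonist read, cut at about 30% in these data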; also: 0% is about no effect
Target sequence (P14416 whole entry, looked up): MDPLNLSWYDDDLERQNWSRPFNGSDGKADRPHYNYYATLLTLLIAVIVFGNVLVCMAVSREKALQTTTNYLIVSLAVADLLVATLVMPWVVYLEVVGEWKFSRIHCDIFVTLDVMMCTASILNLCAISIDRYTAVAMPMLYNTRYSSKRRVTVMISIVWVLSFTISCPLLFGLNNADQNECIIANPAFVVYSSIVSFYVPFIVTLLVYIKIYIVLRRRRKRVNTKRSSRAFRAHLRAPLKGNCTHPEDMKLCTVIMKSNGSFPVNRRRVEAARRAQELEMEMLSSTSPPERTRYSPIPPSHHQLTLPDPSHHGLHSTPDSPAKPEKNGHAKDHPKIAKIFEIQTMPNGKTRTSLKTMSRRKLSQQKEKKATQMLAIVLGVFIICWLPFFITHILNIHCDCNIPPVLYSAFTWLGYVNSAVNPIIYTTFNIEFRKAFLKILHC
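In this primary screen, compounds producing a positive calcium signal within 180 s of addition to tetracycline-induced, force-coupled HEK293 Trex D2 cells are flagged; cells are dye-loaded with a no-wash calcium kit beforehand.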
D2 PAM-1 – positive allosteric modulators of human D2 dopamine receptor; DiscoveRx D2 beta-arrestin cells, luminescence, 90 min; 100% = 57 uM dopamine signal; potentiation, % (test concentration not listed); 360,000 tested, 0.23% active; AID 624464; in the data active = potentiation above about 50%; inconclusive = mostly about 30% to 49%
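PathHunter beta-arrestin assay in DiscoveRx D2 cells. Compounds were added with an EC20 of dopamine (50 nM final) for 90 min at 37 deg C. Luminescence was read 1 h after detection reagent, with 57 uM dopamine as the EC100 control.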
D2 ag-2 – human D2 receptor agonism in beta-arrestin assay | DiscoveRx PathHunter D2 beta-arrestin, luminescence, 90 min; 100% = 57 uM dopamine signal | activation, % (concentration not given with the values) | 360,000 tested, 0.084% active | P14416; in the data active = activation above about 40%; inconclusive = between about 15% and that limit
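Agonist mode: compounds alone added to overnight-plated D2 PathHunter cells for 90 min at 37 C, with 57 uM final dopamine (EC100) defining full response. Beta-arrestin recruitment detected by chemiluminescent reagent, read after 1 h at ambient temperature.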
D2 antag – antagonizes the human D2 dopamine receptor. AID 485344. inhibition, % at 10 µM. HEK293 TREx D2 cells, calcium flux, dopamine EC80. 340,000 tested, 2% active; in the data active = inhibition above about 30%; inactive = below that, where a call was filed; also: 0% is about no effect
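Calcium flux kinetic readout in an inducible HEK293 TREx D2 line plated overnight at 30 C. After 180 s compound exposure, an EC80 dopamine challenge follows with another 180 s kinetic read to detect antagonism.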
D2 PAM-2 – D2 dopamine receptor (human) potentiation. P14416. HEK293 T-REx D2, calcium flux, EC20 dopamine potentiation. potentiation, % at 10 µM. 340,000 tested, 0.34% active. AID 485347;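 active = potentiation over 3 SD above the plate norm, cut at about 30% in these data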; also: 0% is about no effect
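Cells plated with tetracycline inducer and held overnight at 30 C; calcium dye loaded 30–90 min at room temperature; baseline taken, compound added and read 180 s; EC20 dopamine then added and read 180 s.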
The depositor's hits bear a star; ? = inconclusive; / = not tested or not shown.

SMILES	D2 ag-1	D2 PAM-1	D2 ag-2	D2 antag	D2 PAM-2
Cc1cccc(-n2c(-c3ccco3)nc3nc4ccccc4nc32)c1	-1	/	/	70*	-3
COc1cc(O)c(C(CCN2CCN(c3ccccc3)CC2)c2ccc(N(C)C)cc2)c(OC)c1 (stereo unspecified)	1	-24	-1	32*	-17
COc1ccc(NC(=O)CN(C)C(=O)CCSc2ccc(F)cc2)cc1	0	-34	-4	34*	18
C=CCNC(=S)NNC(=O)C(CCC(C)C)CC(C)O (stereo unspecified)	0	2	2	45*	-12
CCN1C(C(=O)c2ccccc2)=C(OC(=O)COc2ccc(C)cc2)c2ccccc2S1(=O)=O	0	/	/	/	14
Cn1c(=O)c2sccc2n(CC(=O)NCCC2=CCCCC2)c1=O	0	-17	-2	-10	-2
N#CC1=C(SCC(=O)NC2CC2)NC(=O)C(C#N)C12CCCCC2 (stereo unspecified)	0	5	3	4	9
O=C(NC1CCN(C(=O)NCc2ccccc2)CC1)c1cccc(F)c1	1	-3	-3	2	/
Cc1cc(C)c(S(=O)(=O)N2CCCC2=O)c(C)c1N(C)S(C)(=O)=O	1	-2	-3	38*	-7
COCCCn1c(=O)c2sccc2n(Cc2cccc(C)c2)c1=O	-1	7	5	41*	5
CCOC(=O)N1CCN(C(=O)c2ccc(Cn3c(=S)[nH]c4cc5c(cc4c3=O)OCO5)cc2)CC1	0	15	-1	31*	5
COCCNc1nc2c(c(=O)n(C)c(=O)n2C)n1Cc1cccc(C)c1	1	1	1	-6	8
O=C(CCN=C1NS(=O)(=O)c2ccccc21)Nc1ccc(Cl)cc1F	-1	-3	4	40*	-14
C=CCNCCOc1ccccc1-c1ccccc1	8	-39	-1	87*	-28
c1coc(CNC2CCCCC2)c1	-1	-2	-3	-13	32*
COC(=O)C(C)Sc1ccc2nnc(CCNS(=O)(=O)c3ccc(C)cc3)n2n1 (stereo unspecified)	-1	-9	-3	1	0
CCCCCCc1cc2cc(/C(N)=N/NC(=O)c3ccncc3)c(=O)oc2cc1O	34*	-7	3	-2	14
O=C(O)c1ccccc1S(=O)(=O)Cc1ccccc1	1	-5	-2	36*	-11
Nc1c2c(nc3c1CCC3)CCCC2	1	/	/	31*	-7
CN(Cc1nc(-c2ccccc2)no1)C(=O)c1ccc2c(c1)OCO2	0	-15	4	-14	-13
CCN(c1ccc(F)cc1)S(=O)(=O)c1cccc2nsnc12	0	-2	-1	-17	-12
COc1ccc(C(CNC(=O)COc2ccc(Cl)c(C)c2)N2CCCCC2)cc1 (stereo unspecified)	0	-34	0	37*	-27
COc1cccc(NC(=O)CSc2nc(=O)n(Cc3ccccn3)c3c2CCC3)c1	1	/	/	/	11
CCCCOc1cccc(C(=O)N(Cc2sccc2C)C2CCS(=O)(=O)C2)c1 (stereo unspecified)	1	/	/	/	-6
O=C(NCc1ccccc1CN1CCCC1)c1ccc(Cl)c(S(=O)(=O)N2CCCC2)c1	0	-32	-2	33*	-26
SMILES	D2 ag-1	D2 PAM-1	D2 ag-2	D2 antag	D2 PAM-2
N/C(=N\OC(=O)c1ccc([N+](=O)[O-])cc1)c1ccc(Br)cc1	0	7	14	-15	4
Nc1nc(NCCc2ccccc2)nc(NCCO)c1[N+](=O)[O-]	0	-6	-1	1	34*
COc1ccc(NS(=O)(=O)c2cccc(C(=O)NCC(c3ccco3)N(C)C)c2)cc1 (stereo unspecified)	0	-40	0	37*	-13
OCCNCCOCCOc1ccccc1-c1ccccc1	28	-35	-4	33*	-24
O=C(CN1CCN(Cc2ccccc2F)C1=O)NC1CCCC1	0	-9	-4	40*	2
COc1ccc(NC(=O)CSC2=Nc3ccccc3C3=NC(CCC(=O)NCc4cccs4)C(=O)N23)cc1 (stereo unspecified)	0	/	/	/	-17
CC(C)OCCCNC(=O)C(=O)Nc1c2c(nn1-c1ccccc1)CS(=O)(=O)C2	/	/	/	/	6
C[C@H](NC(=O)c1nc[nH]c1C(=O)NC(c1ccccc1)c1ccccc1)C(=O)OC(C)(C)C	/	-11	-1	/	/
C=CCNCCCCOc1ccc(OCc2ccccc2)cc1	2	-18	-5	26	16
COc1ccc(Cl)cc1NS(=O)(=O)c1cccc(C(=O)NCC(c2ccco2)N(C)C)c1 (stereo unspecified)	0	-43	-3	60*	-19
COc1ccc(-c2cc(-c3ccccc3)nc3c2COc2ccc(F)cc2-3)cc1	/	/	/	/	-3
CCCCOc1ccc(C(=O)N(C)CC(=O)Nc2ccc(C)cc2)cc1	-1	-12	-2	55*	0
COCCCNC(=O)C1C2C=CC3(CN(Cc4ccc(C)cc4)C(=O)C13)O2 (stereo unspecified)	0	-12	-1	39*	15
COc1cccc(N=c2oc3cc(O)ccc3cc2C(=O)NCC2CCCO2)c1 (stereo unspecified)	0	-4	-1	1	10
C/C(=N\NC(=S)Nc1cccc(C)c1)c1ccccc1	-1	-40	-8	-6	12
CCCCCCc1cc2cc(-c3nnc(-c4ccccc4O)o3)c(=O)oc2cc1O	39*	2	6	19	-6
Cc1ccc(CC(=O)Nc2nncs2)cc1	0	4	0	47*	0
CCc1ccc(NC(=O)c2cnn3ccccc23)cc1	-1	-11	-4	42*	-1
CCOc1ccc(NC(=O)c2ccc(NC(=O)CCS(=O)(=O)c3cccs3)cc2)cc1	1	/	/	/	-4
CCSc1ccccc1C(=O)Nc1ccc(-c2nc3ccccc3s2)c(O)c1	1	/	/	/	-4
COc1cc(CC(NC(C)=O)C(=O)NC2CCN(C(=O)C3CC3)CC2)cc(OC)c1 (stereo unspecified)	0	-11	-5	33*	7
